# Reference: the supplement of paper PMC8728848
# The sample as a whole holds a higher share of the strongest signals than the screen did.
# B1: ECA (Erythrina cristagalli), P83410 (protein)
# chain: VETISFSFSEFEPGNDNLTLQGAALITQSGVLQLTKINQNGMPAWDSTGRTLYTKPVHMWDSTTGTVASFETRFSFSIEQPYTRPLPADGLVFFMGPTKSKPAQGYGYLGVFNNSKQDNSYQTLAVEFDTFSNPWDPPQVPHIGIDVNSIRSIKTQPFQLDNGQVANVVIKYDAPSKILHVVLVYPSSGAIYTIAEIVDVKQVLPDWVDVGLSGATGAQRDAAETHDVYSWSFQASLPE
# How the values were obtained:
# Assay in all cases: glycan array binding signal (z-score within array); higher = stronger binding
# Settings in all cases: glycan notation: IUPAC condensed, linker removed
# [1] = molecular target: Fuc(a1-2)Gal(b1-3)GalNAc(b1-3)Gal(a1-4)Gal(b1-4)Glc
# Outline: (§1)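 Negative Z-scores can be read as non-binding. The Z-score is calculated within each array and then averaged across arrays of one protein sequence at different concentrations or buffers and across linkers. Arrays, 3228 in all, were curated from the Consortium for Functional Glycomics database and kept only where the protein sequence was available.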
# [2] = molecular target: Fuc(a1-2)Gal(b1-3)[Fuc(a1-4)]GlcNAc(b1-3)[Gal(b1-4)GlcNAc(b1-6)]Gal(b1-4)Glc
# Outline: as §1
# [3] = molecular target: Fuc(a1-2)Gal(b1-4)[Fuc(a1-3)]GlcNAc(b1-3)GalNAc
# Outline: as §1
# [4] = molecular target: Fuc(a1-2)Gal6S(b1-4)Glc6S
# Outline: as §1
# [5] = molecular target: Fuc(a1-2)[Gal(a1-3)]Gal(b1-4)GlcNAc(b1-2)Man
# Outline: as §1
# [6] = molecular target: Fuc(a1-2)[Gal(a1-3)]Gal(b1-4)GlcNAc(b1-6)GalNAc
# Outline: as §1
# [7] = molecular target: Fuc(a1-2)[Gal(a1-3)]Gal(b1-4)[Fuc(a1-3)]GlcNAc(b1-3)GalNAc
# Outline: as §1
# [8] = molecular target: Fuc(a1-3)[GalNAc(b1-4)]GlcNAc
# Outline: as §1
# [9] = molecular target: Gal(a1-3)Gal(b1-4)GlcNAc(b1-2)Man
# Outline: as §1
# [10] = molecular target: Gal(a1-3)Gal(b1-4)[Fuc(a1-3)]GlcNAc(b1-2)Man(a1-3)[Gal(a1-3)Gal(b1-4)[Fuc(a1-3)]GlcNAc(b1-2)Man(a1-6)]Man(b1-4)GlcNAc(b1-4)GlcNAc
# Outline: as §1
# [11] = molecular target: Gal(b1-3)GlcNAc(a1-6)Gal(b1-4)GlcNAc
# Outline: as §1
# [12] = molecular target: Gal(b1-3)GlcNAc(b1-6)GalNAc
# Outline: as §1
# [13] = molecular target: Gal(b1-3)[Fuc(a1-4)]GlcNAc
# Outline: as §1
# [14] = molecular target: Gal(b1-4)GlcNAc(b1-3)Gal(b1-4)GlcNAc(b1-2)Man(a1-3)[Gal(b1-4)GlcNAc(b1-3)Gal(b1-4)GlcNAc(b1-2)Man(a1-6)]Man(b1-4)GlcNAc(b1-4)GlcNAc
# Outline: as §1
# [15] = molecular target: Gal(b1-4)GlcNAc(b1-3)Gal(b1-4)GlcNAc(b1-2)[Gal(b1-4)GlcNAc(b1-3)Gal(b1-4)GlcNAc(b1-6)]Man(a1-6)[Gal(b1-4)GlcNAc(b1-3)Gal(b1-4)GlcNAc(b1-2)Man(a1-3)]Man(b1-4)GlcNAc(b1-4)[Fuc(a1-6)]GlcNAc
# Outline: as §1
# [16] = molecular target: Gal(b1-4)GlcNAc(b1-3)Gal(b1-4)GlcNAc(b1-3)Gal(b1-4)GlcNAc(b1-2)Man(a1-3)[Gal(b1-4)GlcNAc(b1-3)Gal(b1-4)GlcNAc(b1-3)Gal(b1-4)GlcNAc(b1-2)Man(a1-6)]Man(b1-4)GlcNAc(b1-4)GlcNAc
# Outline: as §1
# [17] = molecular target: Gal(b1-4)GlcNAc(b1-3)Gal(b1-4)GlcNAc(b1-3)Gal(b1-4)GlcNAc(b1-2)[Gal(b1-4)GlcNAc(b1-3)Gal(b1-4)GlcNAc(b1-3)Gal(b1-4)GlcNAc(b1-6)]Man(a1-6)[Gal(b1-4)GlcNAc(b1-3)Gal(b1-4)GlcNAc(b1-3)Gal(b1-4)GlcNAc(b1-2)Man(a1-3)]Man(b1-4)GlcNAc(b1-4)[Fuc(a1-6)]GlcNAc
# Outline: as §1
# [18] = molecular target: Gal(b1-4)GlcNAc(b1-3)Gal(b1-4)GlcNAc(b1-3)[Gal(b1-4)GlcNAc(b1-3)Gal(b1-4)GlcNAc(b1-6)]GalNAc
# Outline: as §1
# [19] = molecular target: Gal(b1-4)GlcNAc(b1-3)Gal(b1-4)GlcNAc(b1-6)[Gal(b1-3)]GalNAc
# Outline: as §1
# [20] = molecular target: Gal(b1-4)GlcNAc(b1-3)[Gal(b1-4)GlcNAc(b1-6)]GalNAc
# Outline: as §1
# [21] = molecular target: Gal(b1-4)GlcNAc(b1-6)Gal(b1-4)GlcNAc(b1-6)GalNAc
# Outline: as §1
# [22] = molecular target: GalNAc(a1-3)GalNAc
# Outline: as §1
# [23] = molecular target: GalNAc(b1-3)Gal
# Outline: as §1
# [24] = molecular target: GalNAc3S(b1-4)GlcNAc3S
# Outline: as §1
binder,measurement,setting,value
B1,glycan array binding signal (z-score),[1],-0.125
same,glycan array binding signal (z-score),[2],-0.309
same,glycan array binding signal (z-score),[3],0.542
same,glycan array binding signal (z-score),[4],-0.123
same,glycan array binding signal (z-score),[5],-0.485
same,glycan array binding signal (z-score),[6],-0.455
same,glycan array binding signal (z-score),[7],-0.399
same,glycan array binding signal (z-score),[8],-0.226
same,glycan array binding signal (z-score),[9],-0.517
same,glycan array binding signal (z-score),[10],10.5
same,glycan array binding signal (z-score),[11],-0.325
same,glycan array binding signal (z-score),[12],-0.491
same,glycan array binding signal (z-score),[13],-0.234
same,glycan array binding signal (z-score),[14],3.88
same,glycan array binding signal (z-score),[15],0.699
same,glycan array binding signal (z-score),[16],4.58
same,glycan array binding signal (z-score),[17],1.81
same,glycan array binding signal (z-score),[18],4.2
same,glycan array binding signal (z-score),[19],4.88
same,glycan array binding signal (z-score),[20],5.59
same,glycan array binding signal (z-score),[21],5.39
same,glycan array binding signal (z-score),[22],-0.186
same,glycan array binding signal (z-score),[23],-0.272
same,glycan array binding signal (z-score),[24],-0.509
